BAZ2B block: qHTS Assay for Inhibitors of BAZ2B; Bromodomain adjacent to zinc finger domain protein 2B (Homo sapiens), Q9UIF8; AlphaScreen BAZ2B-H3K14Ac peptide displacement; Potency, µM (titrated, usually from 114 µM), without a hit: top-dose activity change, negative = inhibition, hits mostly inhibitors; 4.4% of 360,000 active; AID 504333, 2011; note: % is set by controls: 0 for no effect and ±100 for the full control effect; nearly all actives have a fitted effect of over 60% in size
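BAZ2B (50 nM) with biotin-H3(5-23)K14Ac peptide (50 nM) in PBS pH 7.4, 0.01% Tween-20, preformed 30 min, then compound 30 min at room temperature; top concentration 110uM. AlphaScreen streptavidin donor/nickel chelate acceptor beads (10 ug/mL final), 20 min dark, signal read.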
G9a block: qHTS Assay for Inhibitors of Histone Lysine Methyltransferase G9a; Histone-lysine N-methyltransferase EHMT2 (Homo sapiens), Q96KQ7; G9a H3K9 monomethylation, AlphaScreen, 2 h; Potency, µM (top dose mostly 102 µM), inactives show at the top dose activity, negative = inhibition, most hits filed as inhibitors; 8.8% of 350,000 active; AID 504332, 2011; note: % is set by controls: 0 for no effect and ±100 for the full control effect; nearly all actives have a fitted effect of over 75% in size
Target sequence (Q96KQ7 913-1193 limits assumed): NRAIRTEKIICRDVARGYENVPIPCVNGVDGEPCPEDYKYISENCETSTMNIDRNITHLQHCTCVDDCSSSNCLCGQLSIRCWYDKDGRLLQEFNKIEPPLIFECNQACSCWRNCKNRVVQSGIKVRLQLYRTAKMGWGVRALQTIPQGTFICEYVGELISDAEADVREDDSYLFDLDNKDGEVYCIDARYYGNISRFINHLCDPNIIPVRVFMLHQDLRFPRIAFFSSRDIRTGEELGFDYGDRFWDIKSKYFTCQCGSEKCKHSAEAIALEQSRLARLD
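Step 1: enzyme (final 20 nM) with compound, 15 min RT. Step 2: substrate peptide 500 nM and SAM 20 uM, 2 h RT. Step 3: anti-H3K9me1 antibody and AlphaScreen beads, 10 min, then plate read.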
HP1b binding inh: HTS for Inhibitors of HP1-beta Chromodomain Interactions with Methylated Histone Tails | Chromobox protein homolog 1 (Homo sapiens), P83916 | AlphaScreen HP1-beta / biotin-H3K9me3 peptide binding | Potency, µM (highest dose often 114 µM), inactives show top-dose activity change, negative = inhibition, hits mostly inhibitors | 0.56% of 390,000 active; note: nearly all actives have a fitted effect of over 70% in size
Target sequence (P83916 whole entry, looked up): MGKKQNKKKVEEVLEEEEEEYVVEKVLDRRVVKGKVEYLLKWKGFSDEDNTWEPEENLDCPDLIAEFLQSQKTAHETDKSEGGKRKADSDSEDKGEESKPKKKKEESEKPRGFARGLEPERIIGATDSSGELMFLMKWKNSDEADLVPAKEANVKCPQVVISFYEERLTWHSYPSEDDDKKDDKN
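HP1-beta protein (50 nM final) preincubated 30 min at room temperature with biotinylated H3(1-18)K9me3 peptide (50 nM) in PBS pH 7.4, 0.01% Tween-20, then compound added for 30 min. AlphaScreen streptavidin donor/nickel chelate acceptor beads (10 ug/mL final), 30 min dark, luminescence read.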
L3MBTL1 inh: qHTS Assay for the Inhibitors of L3MBTL1 | 0.66% of 230,000 active | Lethal(3)malignant brain tumor-like protein 1 (Homo sapiens), Q9Y468 | Potency, µM (series often up to 57.1 µM), for the others: at the top dose activity, negative = inhibition, actives largely listed as inhibitors | AlphaScreen L3MBTL1–H3K9me1 peptide binding; note: % is set by controls: 0 for no effect and ±100 for the full control effect; nearly all actives have a fitted effect of over 60% in size
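Read-out is AlphaScreen signal from streptavidin donor and nickel chelate acceptor beads (10 ug/mL final each) bridging L3MBTL1 (50 nM) and biotinylated K9-monomethylated H3(1-15) peptide (75 nM), after 30 min compound exposure at room temperature.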
JMJD2A Tudor inh: qHTS Assay for Inhibitors of JMJD2A-Tudor Domain; AlphaScreen JMJD2A-Tudor / H3K4me3 peptide binding; Lysine-specific demethylase 4A (Homo sapiens), O75164; Potency, µM (titrated, usually from 114 µM), for inactives: at the highest dose activity change, negative = inhibition, usual class: inhibitors; 4.4% of 390,000 active; note: % is set by controls: 0 for no effect and ±100 for the full control effect; nearly all actives have a fitted effect of over 50% in size
Sfp inh: qHTS Assay for Inhibitors of Bacillus subtilis Sfp phosphopantetheinyl transferase (PPTase); Biochemical Sfp PPTase activity, qHTS; Potency, µM, for the others: largest response in the series, negative = inhibition, most hits filed as inhibitors; 3.5% of 310,000 active;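 note: the enzyme is Sfp with the accession as filed and its product quenches rhodamine fluorescence; 0% = enzyme reaction without inhibitor and -100% = no enzyme wells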
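After 15 min at room temperature with compound, 15 nM Sfp received 5 uM rhodamine-CoA plus 12.5 uM BHQ-2-ybbR (50 mM Hepes pH 7.6, 10 mM MgCl2). Rate came from the fluorescence difference over 30 min, ex 525/em 598 nm.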
Active calls of the source: *; ? = inconclusive; / = not tested or not shown; ! = not active in a repeat; [ ] = dose if it differs, or a comment. In the library only some 12% were active in any assay of this set; here they are far more common. Calls come from the whole dose curve; as a rule, active = well fitted curve in the direction sought with a large enough effect; inconclusive = small, poorly fitted or top-dose-only effect, or another doubt; inactive = no such curve, though single readings can be large; an effect the other way counts as inactive or inconclusive. Potency is the fitted concentration of half-maximal effect.

SMILES	BAZ2B block	G9a block	HP1b binding inh	L3MBTL1 inh	JMJD2A Tudor inh	Sfp inh
CCOC(=O)c1ccc(NC(=O)c2c(NCc3cccc(OC)c3OC)sc3c2CCC3)cc1	1%	14µM*	28%	/	-20%	/
O=C(Oc1ccc(-c2cnc3ccccc3n2)cc1)c1cccc([N+](=O)[O-])c1	7%	8.9µM*	11%	-2%	-15%	-11%
CCOc1ccc(C=C2SC(=O)N(CCN)C2=O)cc1	/	/	/	/	/	-9%
O=C(Nc1ccccc1)c1ccc2ccccc2n1	-16%	-1%	26%	/	-8%	6%
Cc1cccc(C(=O)Nc2ccccc2OCc2cc(=O)n3c(C)csc3n2)c1	-2%	0%[59 µM]	26%	/	-8%	/
Cn1cc(-c2nc3cnc(Oc4ccccc4)nc3n(Cc3cccs3)c2=O)c2ccccc21	/	14%[0.501 µM]	/	/	/	26%
COC(=O)c1cc(C(=O)c2c(C)cc3ccccn23)cc([N+](=O)[O-])c1	?	32µM*	?	/	45µM*	-1%
Cc1cc(C)c(S(=O)(=O)NCC(c2ccc(N(C)C)cc2)N2CCc3ccccc32)c(C)c1 (centres undefined)	3.2µM*	11µM*	?	/	13µM*	/
O=C(Nc1cc(S(=O)(=O)N2CCOCC2)ccc1N1CCCC1)c1ccccc1C(F)(F)F	/	/	26%	/	-3%	/
Cn1c(=O)c2c(nc(SCC(=O)O)n2Cc2cc3c(cc2Cl)OCO3)n(C)c1=O	?	?	58%	/	45µM*	56µM*
CCOc1ccc2nc(N3CCCC(C(=O)NCCCN4C(C)CCCC4C)C3)sc2c1 (centres undefined)	?	40µM*	41%	/	-24%	3%
COc1cc(C(=O)Nc2ccc(OCC(=O)N3CCOCC3)cc2C)cc(OC)c1OC	-17%	1%	25%	/	-8%	17%
CCCC(C)C(=O)Nc1ncc(S(=O)(=O)c2ccc([N+](=O)[O-])cc2)s1 (centres undefined)	-29%	-6%	8%	/	-20%	8%
Oc1c(Cl)cc(Cl)cc1CNc1nccs1	0%	79µM*	16%	6%	-13%	6%
CCC[C@H]1C[C@H](C(=O)NC(C(C)Cl)C2O[C@@H](SC)C(OP(=O)(O)O)[C@@H](O)[C@@H]2O)N(C)C1 (some centres undefined)	/	/	/	/	/	-12%
N#CC1=C(N)N=C(SCc2ccccc2)C(C(N)=O)C12CCCCC2 (centres undefined)	?	47%[12.7 µM]	11%	-2%	-26%	-29%
S=c1[nH]cc(-c2ccccc2)n1-c1ccccc1	?	0.89µM*	-20%	-19%	28µM*	45µM*
CC(C)[C@@H](N)C(=O)N/N=C/c1ccc2nccnc2c1	?	5.6µM*	33%	/	-6%	-22%
O=C(CSc1ccccc1C(=O)O)NC1CCCCCCC1	4%	-39%[59 µM]	62%	/	4%	23%
COc1cc(CNCCc2c[nH]c3ccccc23)ccc1OCc1ccc(F)cc1	50µM*	?	?	/	?	-17%
CC[C@H](C)[C@@H]1NC(=O)c2cc([N+](=O)[O-])cc(I)c2NCC[C@@H](C(N)=O)NC(=O)[C@H](CCCN=C(N)N)NC1=O	?	14µM*	34%	2%	-28%	5%
O=S(=O)(c1cccs1)N1CCN(c2ccc(O)cc2)CC1	-29%	35µM*	-15%	-28%	-24%	?
CC1CCCCC12NC(=O)N(CC(=O)c1ccc(Cl)s1)C2=O (centres undefined)	-21%	20%[12.7 µM]	23%	/	-9%	0%
